Consider 13 molecules from PubChem BioAssay (NCI).

This is part of a sample that, as a whole, favours compounds with a hit. Of some 83,000 tested, about 20% had one in any assay.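 Values shown are percent growth following 48 h exposure of cells in 96-well plates to a single concentration of compound; below 10 was considered active.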 Unmarked numbers belong to inactive results. Calls of active or inactive are those of the source.

Among the test systems are DU-145 prostate; K-562 leukemia; MALME-3M melanoma; MDA-MB-231 breast; RXF 393 renal; SF-268 CNS; SF-295 CNS; SF-539 CNS; UACC-257 melanoma; M14 melanoma.
Experiment in all cases: NCI-60 one-dose screen, 48 h (100 = growth as untreated, 0 = no growth, -100 = all killed)
What all share (conditions): 10 µM unless noted

`c1cc2c(c3c1CCNC3)OCO2`: the growth in the test on DU-145 prostate was 120%; in the test with K-562 leukemia it was 106%; in the test on MALME-3M melanoma, 94.8%; in the test with MDA-MB-231 breast it was 100%; with RXF 393 renal, 104%; in the test on SF-268 CNS it was 102%. Also, the growth in the test with SF-295 CNS is 96.4%; in the test on SF-539 CNS, 105%; with UACC-257 melanoma it was 78.5%; in the test with M14 melanoma, 101%.
For `C=CC[PH+](c1ccccc1)c1ccccc1.C=CC[PH+](c1ccccc1)c1ccccc1.[Cl][Pt][Cl]`, the growth is 71.7% in the test with DU-145 prostate; 0.456% (active) in the test on K-562 leukemia; -26.4% (active) with MALME-3M melanoma; 41.8% in the test with MDA-MB-231 breast; -16.6% (active) with RXF 393 renal; 95.5% in the test with SF-268 CNS. Further, the growth with SF-295 CNS was 89.8%; with SF-539 CNS, 68%; in the test on UACC-257 melanoma it was 80%; with M14 melanoma, 51.9%.
As to `Cn1cc(C2=C(c3cn(C4CCN(Cc5ccccn5)CC4)c4ccccc34)C(=O)NC2=O)c2ccccc21`, the growth was 70% with DU-145 prostate; 91.3% in the test with K-562 leukemia; -3.24% (active) with MALME-3M melanoma; 79.8% in the test on MDA-MB-231 breast; 90.9% with RXF 393 renal; 82.8% with SF-268 CNS. The growth in the test on SF-295 CNS is 97.1%; in the test with SF-539 CNS, 89.6%; with UACC-257 melanoma, -0.885% (active); in the test with M14 melanoma, 16.5%.
`C=CC[Se]C(=O)c1ccccc1OC(C)=O`: the growth in the test with DU-145 prostate was 1.76% (active); in the test on K-562 leukemia it was 46.8%; in the test on MALME-3M melanoma, 30.9%; in the test with MDA-MB-231 breast it was -25.5% (active); in the test with RXF 393 renal, -21% (active); in the test with SF-268 CNS, 27.1%. In addition, the growth in the test on SF-295 CNS is -29.4% (active); in the test on SF-539 CNS, -82.4% (active); with UACC-257 melanoma, 5.44% (active); in the test with M14 melanoma, -6.78% (active).
On to `O=C(N/N=C\c1ccc(N(CCCl)CCCl)cc1Cl)c1cccnc1`, for which the growth in the test with DU-145 prostate is 94.4%; in the test with K-562 leukemia, 82%; in the test with MALME-3M melanoma, 116%; with MDA-MB-231 breast, 85%; in the test with RXF 393 renal it was 82.8%; in the test on SF-268 CNS, 99.1%. Also, the growth in the test on SF-295 CNS was 59.6%; with SF-539 CNS, 95.3%; in the test on UACC-257 melanoma, -10.9% (active); with M14 melanoma, 98%.
On to `Clc1cccc(Cl)c1Cl`, for which the growth in the test with DU-145 prostate is 101%; in the test with K-562 leukemia, 84.9%; with MALME-3M melanoma, 103%; with MDA-MB-231 breast it was 117%; with RXF 393 renal, 122%; in the test on SF-268 CNS it was 97.5%. Besides, the growth in the test with SF-295 CNS was 95.1%; in the test on SF-539 CNS it was 100%; in the test with UACC-257 melanoma, 86.6%; in the test with M14 melanoma, 94.7%.
`C#C[C@]1(OC(=O)CCCCCC)CC[C@H]2[C@@H]3CCC4=CC(=O)CC[C@@H]4[C@H]3CC[C@@]21C`: the growth with DU-145 prostate was 72.1%; in the test on K-562 leukemia, 20.7%; in the test on MALME-3M melanoma, 77.1%; in the test on MDA-MB-231 breast, 59.7%; with RXF 393 renal it was 58.8%; with SF-268 CNS it was 50.7%. Further, the growth in the test with SF-295 CNS is 32.2%; in the test with SF-539 CNS, 47.9%; in the test on UACC-257 melanoma, 55%; in the test with M14 melanoma it was 25.6%.
For `Cc1ccc2c(C(C[N+](=O)[O-])c3cccs3)c(-c3ccccc3)[nH]c2c1` (stereo not given), the growth with DU-145 prostate was 28.1%; in the test on K-562 leukemia, 10.8%; in the test with MALME-3M melanoma, 50.9%; in the test on MDA-MB-231 breast it was 44.1%; with RXF 393 renal it was 13.8%; with SF-268 CNS, 37.7%. Further, the growth in the test on SF-295 CNS is 7.69% (active); in the test with SF-539 CNS, 6.62% (active); in the test on UACC-257 melanoma it was 30%; in the test on M14 melanoma it was 19.4%.
Take `O=[N+]([O-])CC(O)C(Cl)(Cl)Cl` (stereo not given): the growth with DU-145 prostate was 117%; with K-562 leukemia, 113%; with MALME-3M melanoma, 97.5%; in the test with MDA-MB-231 breast, 122%; in the test with RXF 393 renal it was 116%; with SF-268 CNS it was 101%. The growth in the test with SF-295 CNS was 102%; with SF-539 CNS, 92.6%; in the test with UACC-257 melanoma, 111%; with M14 melanoma, 104%.
In the case of `OCCCCCNC1CCCCC1`, the growth in the test with DU-145 prostate was 115%; with K-562 leukemia, 94%; in the test with MALME-3M melanoma, 97.3%; with MDA-MB-231 breast it was 114%; in the test on RXF 393 renal, 104%; with SF-268 CNS, 113%. Further, the growth is 110% with SF-295 CNS, 98% in the test on SF-539 CNS, 99.5% in the test on UACC-257 melanoma and 101% in the test with M14 melanoma.
Regarding `COC(=O)[C@@H](C)C[C@H](Cc1ccccc1)NC(=O)c1csc([C@@H](C[C@H](C(C)C)N(C)C(=O)[C@@H](NC(=O)[C@H]2CCCCN2C)C(C(F)(F)F)C(F)(F)F)OC(C)=O)n1`, the growth with DU-145 prostate is 11.4%; with K-562 leukemia it was 8.83% (active); in the test with MALME-3M melanoma it was 65.8%; in the test on MDA-MB-231 breast, 6.65% (active); with RXF 393 renal it was 46%; in the test with SF-268 CNS, 18.3%. Further, the growth with SF-295 CNS is 9.85% (active); in the test on SF-539 CNS, -11.1% (active); in the test on UACC-257 melanoma, 52.4%; with M14 melanoma, -20.3% (active).
In the case of `COc1ccc(C/C(C)=C(\c2ccc(OCCN3CCOCC3)cc2)c2ccc(OC(=O)Cc3ccccc3)cc2)cc1`, the growth is 9.74% (active) in the test with DU-145 prostate; -24.7% (active) with K-562 leukemia; -79.5% (active) in the test on MALME-3M melanoma; -48.4% (active) with MDA-MB-231 breast; -83.3% (active) with RXF 393 renal; -21.3% (active) in the test on SF-268 CNS. For the same molecule, the growth in the test on SF-295 CNS was -57.6% (active); in the test with SF-539 CNS, -85.4% (active); with UACC-257 melanoma, -89.2% (active); with M14 melanoma, -66.9% (active).
For `O=[N+]([O-])c1c(Br)sc(Br)c1[N+](=O)[O-]`, the growth in the test with DU-145 prostate is 46.9%; in the test on K-562 leukemia it was 3.25% (active); in the test with MALME-3M melanoma, -41.5% (active); with MDA-MB-231 breast it was 14.2%; with RXF 393 renal, -75.5% (active); in the test with SF-268 CNS, 85.7%. The growth is 99% with SF-295 CNS, -12.3% (active) with SF-539 CNS, -0.992% (active) with UACC-257 melanoma and -18.9% (active) in the test on M14 melanoma.
